Test results from ChEMBL document CHEMBL1961873, “Compounds: GSK PKIS; Assays: Nanosyn kinase panel” (2012).

Legend:
[1] = molecular target: RAC-alpha serine/threonine-protein kinase (Homo sapiens) (UniProt P31749); conditions: at 0.1 µM
[2] = molecular target: RAC-alpha serine/threonine-protein kinase (Homo sapiens) (UniProt P31749); conditions: at 1 µM
[3] = molecular target: RAC-beta serine/threonine-protein kinase (Homo sapiens) (UniProt P31751); conditions: at 0.1 µM
[4] = molecular target: RAC-beta serine/threonine-protein kinase (Homo sapiens) (UniProt P31751); conditions: at 1 µM
[5] = molecular target: RAC-gamma serine/threonine-protein kinase (Homo sapiens) (UniProt Q9Y243); conditions: at 0.1 µM
Chain of RAC-gamma serine/threonine-protein kinase (Homo sapiens) (Q9Y243 whole entry): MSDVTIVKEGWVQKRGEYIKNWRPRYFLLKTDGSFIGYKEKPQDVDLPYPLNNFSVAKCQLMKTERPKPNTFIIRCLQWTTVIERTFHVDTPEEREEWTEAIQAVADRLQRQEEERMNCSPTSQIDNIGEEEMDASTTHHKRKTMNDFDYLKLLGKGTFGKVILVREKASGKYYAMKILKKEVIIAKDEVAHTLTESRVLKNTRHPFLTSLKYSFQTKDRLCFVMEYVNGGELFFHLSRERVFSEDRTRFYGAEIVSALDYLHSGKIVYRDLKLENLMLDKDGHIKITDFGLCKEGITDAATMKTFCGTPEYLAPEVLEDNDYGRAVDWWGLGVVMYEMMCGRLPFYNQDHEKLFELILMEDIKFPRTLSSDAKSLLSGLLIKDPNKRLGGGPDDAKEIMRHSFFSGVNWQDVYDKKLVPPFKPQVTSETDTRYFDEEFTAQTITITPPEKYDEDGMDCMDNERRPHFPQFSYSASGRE

[6] = molecular target: RAC-gamma serine/threonine-protein kinase (Homo sapiens) (UniProt Q9Y243); conditions: at 1 µM
[7] = molecular target: G protein-coupled receptor kinase 6 (Homo sapiens) (UniProt P43250); conditions: at 0.1 µM
Chain of G protein-coupled receptor kinase 6 (Homo sapiens) (P43250 whole entry, looked up): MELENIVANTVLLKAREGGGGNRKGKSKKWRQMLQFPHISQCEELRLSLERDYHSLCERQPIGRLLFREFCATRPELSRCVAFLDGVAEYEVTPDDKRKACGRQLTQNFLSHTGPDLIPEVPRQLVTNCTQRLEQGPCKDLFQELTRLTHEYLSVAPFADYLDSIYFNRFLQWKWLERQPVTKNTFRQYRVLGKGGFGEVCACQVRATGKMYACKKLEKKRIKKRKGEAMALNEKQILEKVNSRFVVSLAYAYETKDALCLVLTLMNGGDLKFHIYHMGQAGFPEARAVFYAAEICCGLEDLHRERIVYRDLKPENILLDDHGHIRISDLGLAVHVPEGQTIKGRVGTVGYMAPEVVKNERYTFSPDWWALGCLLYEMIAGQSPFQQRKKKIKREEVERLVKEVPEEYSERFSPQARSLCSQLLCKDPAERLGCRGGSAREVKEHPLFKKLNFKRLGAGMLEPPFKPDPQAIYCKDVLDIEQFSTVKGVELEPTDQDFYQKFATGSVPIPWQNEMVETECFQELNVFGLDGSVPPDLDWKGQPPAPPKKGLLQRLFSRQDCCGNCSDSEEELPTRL

[8] = molecular target: G protein-coupled receptor kinase 6 (Homo sapiens) (UniProt P43250); conditions: at 1 µM
[9] = molecular target: T1, Rhodopsin kinase GRK7 (Homo sapiens) (UniProt Q8WTQ7); conditions: at 0.1 µM
T1 sequence (whole entry): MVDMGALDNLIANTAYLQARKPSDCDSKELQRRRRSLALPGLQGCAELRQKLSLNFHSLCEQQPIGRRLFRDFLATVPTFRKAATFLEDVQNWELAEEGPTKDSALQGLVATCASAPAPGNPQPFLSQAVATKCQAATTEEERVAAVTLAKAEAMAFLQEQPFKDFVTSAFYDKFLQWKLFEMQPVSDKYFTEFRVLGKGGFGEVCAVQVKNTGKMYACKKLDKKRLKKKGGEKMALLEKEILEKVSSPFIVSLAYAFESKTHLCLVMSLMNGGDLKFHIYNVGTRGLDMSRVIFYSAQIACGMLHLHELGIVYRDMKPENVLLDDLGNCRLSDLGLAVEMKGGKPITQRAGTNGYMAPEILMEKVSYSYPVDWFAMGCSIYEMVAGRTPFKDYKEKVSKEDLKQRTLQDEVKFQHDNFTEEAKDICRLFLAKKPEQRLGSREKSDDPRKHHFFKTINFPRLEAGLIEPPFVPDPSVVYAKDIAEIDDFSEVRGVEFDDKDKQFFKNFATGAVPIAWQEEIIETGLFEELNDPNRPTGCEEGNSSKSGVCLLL

[10] = molecular target: T1, Rhodopsin kinase GRK7 (Homo sapiens); conditions: at 1 µM

Chain of RAC-alpha serine/threonine-protein kinase (Homo sapiens) (P31749 whole entry): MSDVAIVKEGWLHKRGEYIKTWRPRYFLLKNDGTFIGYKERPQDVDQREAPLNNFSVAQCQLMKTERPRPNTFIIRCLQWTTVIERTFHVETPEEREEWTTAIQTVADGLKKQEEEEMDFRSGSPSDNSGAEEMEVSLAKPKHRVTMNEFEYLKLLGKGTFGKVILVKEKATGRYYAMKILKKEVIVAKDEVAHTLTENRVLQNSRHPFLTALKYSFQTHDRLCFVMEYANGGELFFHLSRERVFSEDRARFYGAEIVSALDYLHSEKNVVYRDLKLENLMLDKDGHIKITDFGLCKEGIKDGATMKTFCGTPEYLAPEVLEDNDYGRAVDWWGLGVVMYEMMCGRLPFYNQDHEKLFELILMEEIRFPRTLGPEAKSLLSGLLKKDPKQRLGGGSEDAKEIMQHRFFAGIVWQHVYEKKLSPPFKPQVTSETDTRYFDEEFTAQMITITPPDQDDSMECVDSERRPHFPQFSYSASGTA
Chain of RAC-beta serine/threonine-protein kinase (Homo sapiens) (P31751 whole entry): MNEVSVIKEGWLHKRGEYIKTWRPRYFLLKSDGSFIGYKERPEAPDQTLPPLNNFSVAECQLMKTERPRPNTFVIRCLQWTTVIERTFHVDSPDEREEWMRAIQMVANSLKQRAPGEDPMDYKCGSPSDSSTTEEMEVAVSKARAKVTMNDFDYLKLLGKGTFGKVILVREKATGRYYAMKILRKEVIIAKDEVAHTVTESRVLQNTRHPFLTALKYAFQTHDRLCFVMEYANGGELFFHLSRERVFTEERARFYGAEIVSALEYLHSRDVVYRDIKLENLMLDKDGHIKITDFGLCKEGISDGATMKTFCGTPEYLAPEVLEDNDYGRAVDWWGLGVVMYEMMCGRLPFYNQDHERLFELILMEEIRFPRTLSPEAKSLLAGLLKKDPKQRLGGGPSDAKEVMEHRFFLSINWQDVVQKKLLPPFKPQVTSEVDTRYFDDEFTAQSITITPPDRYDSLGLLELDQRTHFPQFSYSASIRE

Structure (SMILES) | inhibition [1] | inhibition [2] | inhibition [3] | inhibition [4] | inhibition [5] | inhibition [6] | inhibition [7] | inhibition [8] | inhibition [9] | inhibition [10]
CN(C)C(=O)O[C@H]1CN[C@H](C#Cc2cc3ncnc(Nc4ccc(OCc5cccc(F)c5)c(Cl)c4)c3s2)C1 | 0.44% | 1.13% | 1.82% | 1.59% | 1.22% | -1.3% | 3.73% | 0.78% | 2.97% | 8.33%
O=C(Nc1ccc(Oc2ccc3[nH]c(NC(=O)c4ccco4)nc3c2)cc1)Nc1cc(C(F)(F)F)ccc1F | -3.62% | -0.4% | -3.05% | -2.64% | -3.47% | -4.94% | 0.72% | -4.1% | -0.48% | -4.51%
N#Cc1cccc(Nc2nccc(-c3cnn4ncccc34)n2)c1 | 0.4% | 1.36% | 1.11% | 1.66% | 3.16% | 5.1% | 2.91% | 8.01% | 6.46% | 21.6%
CC(C)c1ccc(Nc2nccc(-c3cnn4ncccc34)n2)cc1 | 0.38% | 0.64% | 1.28% | 1.13% | 1.09% | 1.51% | 4.74% | 3.14% | 2.17% | 3.19%
NS(=O)(=O)c1cccc(Nc2cc(-c3ccc(F)cc3)n[nH]2)c1 | 1.57% | 2.41% | 3.5% | 2.66% | 2.29% | 3.03% | 4.03% | 8.09% | 2.68% | 5.14%
CC(C)c1ccc2c(c1)NC(=O)/C2=N/Nc1ccc(S(N)(=O)=O)cc1 | -0.05% | -0.49% | -0.37% | 0.73% | -0.27% | 4.41% | -0.59% | -0.78% | 2.96% | -0.57%
O=C1Nc2ccc(-c3cccnc3)cc2C1=Cc1cc(Br)c(O)c(Br)c1 | 1.65% | 2.74% | 1.49% | 2.84% | 1.24% | 1.67% | 11.3% | 46.1% | 20% | 60.3%
Cc1cc(Cl)cc2c1NC(=O)C2=NNc1ccc(S(N)(=O)=O)cc1 | 0.38% | 0.03% | 0.6% | 1.11% | 0.3% | 0.71% | 7.71% | 11% | 5.48% | 13.2%
CS(=O)(=O)Nc1cccc(-c2ccc3c(NC(=O)C4CC4)n[nH]c3c2)c1 | 0.47% | -0.39% | 0.26% | 0.15% | 0.35% | -2.8% | 1.58% | -0.72% | 0.25% | 2.21%
Cc1ccc(NC(=O)CC2CC2)cc1-c1ccc(C(=O)NCC2CC2)cc1 | 0.17% | 0.7% | 1.47% | 1.58% | 1.47% | 1.65% | 2.05% | 6.65% | 0.94% | 0.75%
Cc1ccc(O)cc1Nc1ccnc2ccc(S(C)(=O)=O)cc12 | 0.79% | 0.22% | 2.36% | 1.9% | 1.87% | 4.72% | 6.06% | 7.8% | 3.42% | 9.64%
CN(C)C(=O)O[C@@H]1CN[C@@H](C#Cc2cc3ncnc(Nc4ccc(OCc5cccc(F)c5)c(Cl)c4)c3s2)C1 | -0.54% | -0.11% | 0% | -1.02% | -0.71% | 0.16% | 0.14% | -1.42% | -2.8% | 11.4%
CCS(=O)(=O)c1ccc(OC)c(Nc2ncc(-c3cccc(OC)c3)o2)c1 | 0.36% | 0.85% | 1.41% | 0.82% | 1.04% | -0.57% | -1.06% | -5% | -0.18% | -8.47%
NS(=O)(=O)c1ccc(-c2cc3ccncc3cc2OCc2ccccc2)cc1 | 0.08% | 0.83% | 1.46% | 1.66% | 0.51% | 2.2% | 2.02% | 8.2% | 1.52% | 6.27%
COc1cc2ncnc(Nc3ccc(C)c(O)c3)c2cc1OC | 0.49% | 0.96% | 1.99% | 1.77% | 1.98% | 1.76% | 6% | 5.91% | 4.99% | 7.5%
CCS(=O)(=O)c1ccc(OC)c(Nc2nccc(N(C)c3ccc4c(C)n[nH]c4c3)n2)c1 | 1.44% | 1.19% | 1.01% | 2.53% | 0.55% | 2.78% | -0.58% | 1.67% | 9.6% | 1.83%
c1ccc(Cc2nc3ccc(Nc4ncnc5ccccc45)cc3[nH]2)cc1 | 0.62% | 0.65% | 1.38% | 1.4% | 1.19% | 0.88% | 3.39% | 3.05% | 0.46% | -1.96%

Structure (SMILES) | inhibition [1] | inhibition [2] | inhibition [3] | inhibition [4] | inhibition [5] | inhibition [6] | inhibition [7] | inhibition [8] | inhibition [9] | inhibition [10]
C[C@@H](Oc1cc(-n2cnc3ccc(OCC4CCN(C)CC4)cc32)sc1C(N)=O)c1ccccc1C(F)(F)F | -0.94% | -1.34% | -1.9% | -0.71% | -1.91% | 1.79% | -1.55% | -1.03% | 2.15% | -2.25%
Nc1nccc(-c2c(-c3ccc(F)cc3)nn3cc(C(F)(F)F)ccc23)n1 | 0.02% | -0.66% | -0.52% | 0.01% | 0.2% | -5.93% | -1.46% | -0.24% | 3.74% | 4.14%
COC(=O)Nc1nc2cc(Oc3ccc(NC(=O)Nc4cccc(Br)c4)cc3)ccc2[nH]1 | 0.46% | 0.17% | 1.35% | 1.01% | 1.37% | -2.06% | 4.28% | 6.2% | 3.16% | 25.9%
OCc1ccc(-c2nc(-c3ccccn3)c(-c3ccc4c(c3)OCO4)[nH]2)cc1 | 1.19% | 1.53% | 2.08% | 2.51% | 1.57% | 0.86% | 0.03% | 1.18% | 2.93% | -2.28%
COC(=O)c1cncc(/C=C/c2c(C)cc(O)cc2C)c1 | 1.01% | 0.52% | 1.09% | 1.16% | 1.47% | 1.17% | 7.47% | 9.38% | 3.31% | 3.95%
Cc1ccc2c(c1)/C(=N/Nc1ccc(S(N)(=O)=O)cc1)C(=O)N2 | 0.76% | -0.7% | 2.19% | -0.04% | -1.25% | 0.38% | -0.52% | -1.05% | 0.29% | 4.95%
COc1ccc2ncnc(Nc3ccc(OCc4ccccc4)cc3)c2c1 | 0.35% | -0.14% | 0.26% | 0.34% | 0.84% | 1.52% | 1.69% | 5.27% | 2.31% | 6.57%
NS(=O)(=O)c1ccc(Nc2cc(-c3cccc(O)c3)n[nH]2)cc1 | 0.91% | 0.58% | 1.64% | 3.28% | 2.49% | 1.75% | 1.19% | 3.55% | 3.02% | 5.39%
NC(=O)c1cccc(Nc2nccc(Nc3cccc(F)c3)n2)c1 | 0.22% | -0.29% | 0.22% | 0.58% | 0.47% | 3.46% | 2.83% | 0.77% | 4.02% | 2.39%
Oc1cccc(-c2nc(-c3ccccc3)[nH]c2-c2ccncc2)c1 | -0.1% | 1.39% | 2.18% | 2.47% | 0.82% | 3.85% | 6.53% | 4.9% | 1.3% | -0.71%
NS(=O)(=O)c1cccc(-c2cc3ccncc3cc2OCc2ccccc2)c1 | 1.37% | 0.84% | 1.79% | 2.65% | 2.96% | 0.32% | 0.24% | 2.95% | 2.9% | 4.85%
CN(C)CCCn1c(-c2nonc2N)nc2cnccc21 | 0.01% | 1.38% | 1.85% | 3.82% | 0.92% | 1.84% | 3.78% | 3.55% | 2.61% | 5.07%
Cc1ccc2c(-c3ccnc(Nc4ccc5c(c4)OCCO5)n3)c(-c3ccc(C(F)(F)F)cc3)nn2n1 | 1.37% | 1.23% | 1.5% | 1.65% | 1.43% | -4.48% | 0.55% | 2.19% | 5.75% | 2.78%
CN(c1ccc(NC(=O)Nc2ccc(OC(F)(F)F)cc2)cc1)c1ccnc(Nc2cccc(S(N)(=O)=O)c2)n1 | 0.77% | 0.88% | 0.51% | 1.22% | 0.16% | 2.79% | -5.14% | -2.97% | 3.47% | -1.66%
[O-][S+]1CCN(Cc2ccc(-c3ccc4ncnc(Nc5ccc(OCc6ccccc6)c(Cl)c5)c4c3)o2)CC1 | 0.1% | -0.3% | 0.29% | 1.29% | 0.15% | 2.06% | -0.03% | 1.12% | 7.76% | -2.22%
CN(C)c1cc2c(Nc3ccc4c(cnn4Cc4ccccc4)c3)ncnc2cn1 | 0.51% | 0.62% | 2.07% | 1.16% | 0.46% | 1.23% | 3.25% | 3.36% | 2.54% | 3.15%
Cc1ccc(C(=O)NC2CC2)cc1-c1ccc2[nH]ncc2c1 | -2.21% | -1.97% | -3.64% | -3.23% | -4.12% | 0.95% | 1.1% | -1.57% | -1.33% | -8.83%
